Screening data as filed in PubChem BioAssay.
This is a sample that favours compounds with a hit; in the whole collection about 19% have one here.
HT1080 IDH1KD tx – toxicity to HT-1080 IDH1 knockdown cells (counter line); AID 686971; Potency, µM (highest dose often 46.1 µM), without a hit: at the highest dose activity, negative = toxicity, most hits filed as cytotoxic; HT-1080 IDH1 knockdown viability, ATP luminescence, 48 h; actives 2% (n = 360,000);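 note: potency is the fitted concentration of half-maximal effect; 0% = DMSO wells and -100% = cell-free medium wells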
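Luminescent ATP read-out (CellTiter-Glo, 10 min at room temperature) after 48 h compound exposure at 37 °C gave viability of IDH1-knockdown HT-1080 cells. Activity was normalised to DMSO and cell-free wells, then fitted as concentration-response curves.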
DT40 TDP1 CPT – DT40-hTDP1 cell growth loss with CPT; actives 12% (n = 420,000); chicken DT40 Tdp1-/-;hTDP1 cells + 20 nM CPT, ATP luminescence, 48 h; Potency, µM (doses to about 46.2 µM), for the others: top-dose activity change, negative = growth inhibition, most hits filed as inhibitors; note: potency is the fitted concentration of half-maximal effect; nearly all actives have a fitted effect of over 55% in size
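Cell growth measured by CellTiter-Glo luminescence after a minimum 48 h, 37 C compound exposure with 20 nM CPT in Tdp1-knockout DT40 cells stably expressing hTDP1, seeded 400/well; qHTS titration format.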
TDP1 cell noCPT – qHTS for Inhibitors of human tyrosyl-DNA phosphodiesterase 1 (TDP1): qHTS in cells in absence of CPT; DT40 Tdp1-/- hTDP1 cells, no CPT, ATP luminescence, 48 h; Potency, µM (series often up to 46.2 µM), for inactives: top-dose activity change, negative = growth inhibition, hits mostly inhibitors; actives 15% (n = 420,000); note: potency is the fitted concentration of half-maximal effect; nearly all actives have a fitted effect of over 55% in size
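Compound effects on proliferation are scored in DT40 Tdp1-/-;hTDP1 cells in the absence of CPT. ATP levels (CellTiter-Glo luminescence) are recorded after a ≥48 hr, 37 °C incubation.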
IL1B secr inh – inflammasome signaling inhibition, IL-1 beta readout; AID 743279; THP-1 LPS/ATP IL-1B secretion, AlphaLISA, 16 h; hits give low values; activity change, % at 57.5 µM; actives 4.7% (n = 360,000); in the data active = activity change below about -50%; inconclusive = mostly about -30% to -49%
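Secreted IL-1B measured by AlphaLISA bead assay after 16 h compound exposure of THP-1 cells; compounds (final up to 57.5 uM) added 1 h before LPS (250 ng/mL) and ATP (1.25 mM) stimulation; lower signal means less secretion.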
HT1080NT lethal – kills 2HG-producing HT-1080-NT fibrosarcoma cells; Potency, µM (titrated, usually from 46.1 µM), for the others: at the highest dose activity, negative = less viability, most hits filed as cytotoxic; HT-1080-NT fibrosarcoma viability, CellTiter-Glo ATP luminescence, 48 h; actives 1.6% (n = 360,000);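 note: NT is the 2HG producing partner of a matched IDH1 knockdown line; potency is the fitted concentration of half-maximal effect; 0% = DMSO-treated cells and -100% = media-only wells without cells; nearly all actives have a fitted effect of over 55% in size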
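Viability by CellTiter-Glo luminescence after 48 h compound exposure at 37C of HT-1080-NT cells (750/well, RPMI, 5% FBS). % activity scaled between DMSO wells and medium-only wells, then curve-fitted and categorized by curve class.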
Active calls of the source: *. Unless noted, calls come from the whole dose curve; as a rule, active = well fitted curve in the direction sought with a large enough effect; inconclusive = small, poorly fitted or top-dose-only effect, or another doubt; inactive = no such curve, though single readings can be large; an effect the other way counts as inactive or inconclusive. Unless noted, % is set by controls: 0 for no effect and ±100 for the full control effect.

Cc1nn(CC(=O)NCc2ccccc2F)c(C)c1[N+](=O)[O-] was read as HT1080 IDH1KD tx -2%, DT40 TDP1 CPT 26%, TDP1 cell noCPT inconclusive, IL1B secr inh 2 and HT1080NT lethal 2%.
CCCC(=O)N1CCN(c2nc3ccc(Cl)cc3s2)CC1 was read as HT1080 IDH1KD tx 4%, DT40 TDP1 CPT inconclusive, TDP1 cell noCPT inconclusive, IL1B secr inh -8 and HT1080NT lethal -3%.
For COC(=O)c1c(NC(=O)Cc2ccccc2)sc2c1CCN(C(C)C)C2 the results were HT1080 IDH1KD tx -5%, DT40 TDP1 CPT inconclusive, TDP1 cell noCPT inconclusive, IL1B secr inh inconclusive and HT1080NT lethal -15%.
`COc1ccccc1NC(=O)CSc1nnc(COc2ccc(Cl)cc2)n1Cc1ccco1` gave HT1080 IDH1KD tx -27%, DT40 TDP1 CPT 21µM*, TDP1 cell noCPT 15µM*, IL1B secr inh inconclusive and HT1080NT lethal inconclusive.
For CC1(C(=O)NS(=O)(=O)c2ccccc2)CCN1C(=O)Cc1ccc(Cl)cc1Cl (configuration not stated) the results were HT1080 IDH1KD tx -3%, DT40 TDP1 CPT -11%, TDP1 cell noCPT -19%, IL1B secr inh 9 and HT1080NT lethal 6%.
For O=C(NCCCN1CCC(Cc2ccccc2)CC1)c1ccc(CS(=O)c2ccccc2Cl)o1 (configuration not stated) the results were HT1080 IDH1KD tx -24%, DT40 TDP1 CPT 23µM*, TDP1 cell noCPT 21µM*, IL1B secr inh -23 and HT1080NT lethal inconclusive.
`CCOc1ccc(S(=O)(=O)NCc2ccccn2)cc1NC(=O)c1ccccc1` gave HT1080 IDH1KD tx 3.3µM*, DT40 TDP1 CPT 1.3µM*, TDP1 cell noCPT 1.3µM*, IL1B secr inh 46 and HT1080NT lethal 2.6µM*.
For C=CCn1c(O)c(N=Nc2nc3ccccc3c(=O)n2-c2ccccc2)c2ccccc21 the results were HT1080 IDH1KD tx -11%, DT40 TDP1 CPT -30%, TDP1 cell noCPT 12µM*, IL1B secr inh 24 and HT1080NT lethal 0%.
`CCOC(=O)[C@@H]1[C@H]2COc3cc(OC)ccc3[C@H]2N2C(=O)N(c3ccc(OC)cc3)C(=O)[C@]12C` gave HT1080 IDH1KD tx 6%, DT40 TDP1 CPT inconclusive, TDP1 cell noCPT inconclusive, IL1B secr inh -2 and HT1080NT lethal 0%.
CCOc1ccc(CCNC(=O)c2cc3c(=O)n(C)c4ccccc4c3n2C)cc1OCC was read as DT40 TDP1 CPT 23µM* and TDP1 cell noCPT 12µM*.
COc1ccccc1-c1nnc(SCC(=O)c2ccc(C3CCCCC3)cc2)n1Cc1ccco1 was read as HT1080 IDH1KD tx inconclusive, DT40 TDP1 CPT 23µM*, TDP1 cell noCPT 23µM*, IL1B secr inh -19 and HT1080NT lethal inconclusive.
For CC(C)C(=O)N1CCN(c2ccccc2NC(=S)NC(=O)c2ccco2)CC1 the results were HT1080 IDH1KD tx -7%, DT40 TDP1 CPT 16µM*, TDP1 cell noCPT inconclusive, IL1B secr inh -2 and HT1080NT lethal 0%.
For O=C(NCC1CCCO1)c1ccc(Oc2ccc([N+](=O)[O-])cc2Cl)cc1 (configuration not stated) the results were HT1080 IDH1KD tx -6%, DT40 TDP1 CPT -1%, TDP1 cell noCPT 11%, IL1B secr inh 9 and HT1080NT lethal 1%.
COc1ccccc1/C=C/C=N/n1c(-c2ccc(C)cc2)n[nH]c1=S was read as HT1080 IDH1KD tx 0%, DT40 TDP1 CPT inconclusive, TDP1 cell noCPT inconclusive, IL1B secr inh 33 and HT1080NT lethal 3%.
